Test results published in the supplement of paper PMC13380429.

Test system: Vero E6 infected with SARS-CoV-2
Assay: inhibition of SARS-CoV-2 cytopathic effect; higher = more antiviral protection, active = above 15
Conditions: 48 h

Measured: inhibition of SARS-CoV-2 cytopathic effect

O=CN1CCC(C(=O)NCCN2CCC(=C3c4ccccc4C=Cc4ccccc43)CC2)CC1
inactive: 1 nM 1.02% | 8.33 nM 0.48% | 100 nM 0.42% | 833.33 nM -2.21% | 10000 nM 1.23%

Nc1ccn([C@H]2CO[C@@H](CO)S2)c(=O)n1 [apricitabine]
inactive: 1 nM 0.27% | 8.33 nM 2.59% | 100 nM 0.92% | 833.33 nM 2.02% | 10000 nM -3.28%

Cc1cc(/C=C/c2ccc3cc(N(C)C)ccc3[n+]2C)c(C)n1-c1ccccc1 [pyrvinium-pamoate]
inactive: 1 nM -1.06% | 8.33 nM -0.84% | 100 nM -3.02% | 833.33 nM -2.46% | 10000 nM -13.7%

Cc1cnc(C(=O)N[C@H]2CCCCC/C=C\[C@@H]3C[C@@]3(C(=O)NS(=O)(=O)C3CC3)NC(=O)[C@@H]3C[C@@H](Oc4nc5ccccc5c5ccccc45)CN3C2=O)cn1 [paritaprevir]
inactive: 1 nM -1.75% | 8.33 nM -2.06% | 100 nM -0.72% | 833.33 nM 0.24% | 10000 nM 1.71%

COc1cc2c(cc1OC)CN(CCc1ccc(NC(=O)c3cc(OC)c(OC)cc3NC(=O)c3cnc4ccccc4c3)cc1)CC2 [tariquidar]
inactive: 1 nM 1.54% | 8.33 nM -1.28% | 100 nM 2.75% | 833.33 nM 1.99% | 10000 nM -0.52%

Cc1oc(-c2ccccc2)nc1CCOc1ccc(CC2SC(=O)NC2=O)c2sccc12 (stereo not given) [edaglitazone]
inactive: 1 nM 0.32% | 8.33 nM 0.98% | 100 nM 0.63% | 833.33 nM 1.32% | 10000 nM 2.31%
